“And” between values parts separate entries of the source, which are not always exact repeats. Equal entries are not always repeated. Among all 5,500 compounds or so, about 2,000 (36%) were called active. Inconclusive results (about 18%) are left out. Cut-off read from the data, not from the text of the source: active = normalized growth mostly below about 0.91 (no sharp cut-off); inconclusive = no clear call, values can overlap the other calls; inactive = mostly above about 0.92. This is one part of the list.
Test: chemical genetic growth profiling, strain panel (AID 1159580);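 note: tested at 20 µM; growth read once vehicle control cultures reached saturation at 30 °C; 1 = growth at the plate median or of vehicle wells; lower values mean less growth of the strain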
Details: S. cerevisiae deletion strains, growth OD

Measured: normalized growth

CC1(C)CC2C1CCC1(C)OC1CCC2(C)O (centres undefined)
inactive: locus YAL013W, strain DEP1, active compounds read low 1.02 | locus YAL021C, strain ccr4, active compounds read low 1.01 | locus YAL026C, strain drs2, active compounds read low 1.05 | locus YAL030W, strain snc1, active compounds read low 1.03 | locus YBL061C, strain skt5, active compounds read low 1.04 | locus YBR009C, strain hhf1, active compounds read low 1.06 | locus YBR021W, strain FUR4, active compounds read low 1.01 | locus YBR023C, strain chs3, active compounds read low 1.05 | locus YBR171W, strain sec66, active compounds read low 1.06 | locus YBR229C, strain ROT2, active compounds read low 1 | locus YBR231C, strain swc5, active compounds read low 1.04 | locus YBR279W, strain paf1, active compounds read low 1.03 | locus YCL011C, strain gbp2, active compounds read low 1.04 | locus YCL016C, strain dcc1, active compounds read low 1.03 | locus YCL029C, strain bik1, active compounds read low 1.03 | locus YCL061C, strain MRC1, active compounds read low 1.04 | locus YCL069W, strain vba3, active compounds read low 1.04 | locus YCR088W, strain abp1, active compounds read low 1.04 | locus YDL005C, strain med2, active compounds read low 1.03 | locus YDL035C, strain GPR1, active compounds read low 1.03 | locus YDL040C, strain nat1, active compounds read low 1.03 | locus YDL074C, strain BRE1, active compounds read low 1.07 | locus YDL101C, strain DUN1, active compounds read low 1.03 | locus YDL185W, strain tfp1, active compounds read low 1.01 | locus YDL192W, strain arf1, active compounds read low 1.03 | locus YDR001C, strain nth1, active compounds read low 1.03 | locus YDR069C, strain doa4, active compounds read low 1.06 | locus YDR101C, strain arx1, active compounds read low 0.987 | locus YDR137W, strain rgp1, active compounds read low 1.07 | locus YDR159W, strain sac3, active compounds read low 1.11 | locus YDR162C, strain NBP2, active compounds read low 1.06 | locus YDR195W, strain ref2 1.01 | locus YDR297W, strain sur2, active compounds read low 1.05 | locus YDR318W, strain mcm21, active compounds read low 1.04 | locus YDR334W, strain swr1, active compounds read low 1.04 | locus YDR335W, strain msn5, active compounds read low 1.04 | locus YDR388W, active compounds read low 1.02 | locus YDR392W, strain spt3, active compounds read low 1.01 | locus YDR502C, strain sam2, active compounds read low 1.06 | locus YEL003W, strain gim4, active compounds read low 1.04 | locus YEL037C, strain rad23, active compounds read low 1.03 | locus YEL061C, strain CIN8 (second series), active compounds read low 1.03 | locus YEL061C, strain CIN8, active compounds read low 1.02 | locus YER015W, strain faa2, active compounds read low 1.04 | locus YER016W, strain bim1, active compounds read low 1.04 | locus YER110C, active compounds read low 1.01 | locus YER111C, strain swi4, active compounds read low 1.03 | locus YER155C, strain BEM2 (second series), active compounds read low 1.07 | locus YER155C, strain BEM2, active compounds read low 1.03 | locus YER167W, strain BCK2, active compounds read low 1.01 | locus YFR010W, strain ubp6, active compounds read low 1.05 | locus YGL078C, strain dbp3, active compounds read low 1.02 | locus YGL086W, strain mad1, active compounds read low 1.02 | locus YGL167C, strain pmr1, active compounds read low 1.03 | locus YGL173C, strain kem1, active compounds read low 1.06 | locus YGL227W, strain vid30, active compounds read low 1.03 | locus YGL240W, strain doc1, active compounds read low 1.04 | locus YGL248W, strain PDE1, active compounds read low 1.05 | locus YGL253W, strain hxk2, active compounds read low 1.07 | locus YGR135W, strain pre9, active compounds read low 1.04 | locus YGR252W, strain gcn5, active compounds read low 1.17 | locus YHR013C, strain ard1, active compounds read low 1.05 | locus YHR027C, strain rpn1, active compounds read low 1.06 | locus YHR030C, strain SLT2, active compounds read low 1.02 | locus YHR079C, strain IRE1 (second series), active compounds read low 1.01 | locus YHR079C, strain IRE1, active compounds read low 1.04 | locus YHR094C, strain hxt1, active compounds read low 1.01 | locus YHR129C, strain ARP1, active compounds read low 1.02 | locus YHR142W, strain chs7, active compounds read low 1.06 | locus YHR200W, strain rpn10, active compounds read low 1.04 | locus YIL066C, strain RNR3, active compounds read low 1.02 | locus YIL073C, strain SPO22, active compounds read low 1.12 | locus YIL125W, strain kgd1, active compounds read low 1.01 | locus YIR030C, strain dcg1, active compounds read low 1.01 | locus YJL092W, strain hpr5, active compounds read low 1.04 | locus YJL095W, strain BCK1 (second series), active compounds read low 1.03 | locus YJL095W, strain BCK1, active compounds read low 1.08 and 1.04 | locus YJL115W, strain asf1, active compounds read low 1.04 | locus YJL129C, strain trk1, active compounds read low 1.08 | locus YJL134W, strain LCB3, active compounds read low 1.02 | locus YJL154C, strain vps35, active compounds read low 1.03 | locus YJL164C, strain tpk1, active compounds read low 1.04 | locus YJL166W, strain qcr8, active compounds read low 1.05 | locus YJL168C, strain set2, active compounds read low 1.02 | locus YJL187C, strain SWE1 (second series), active compounds read low 1.06 | locus YJL187C, strain SWE1, active compounds read low 1.05 | locus YJR043C, strain POL32, active compounds read low 1.04 | locus YJR066W, strain TOR1, active compounds read low 0.961 | locus YKL009W, strain mrt4, active compounds read low 1.01 | locus YKL068W, active compounds read low 1 | locus YKL085W, strain MDH1 (second series), active compounds read low 1 | locus YKL085W, strain MDH1, active compounds read low 1 | locus YKL160W, strain elf1, active compounds read low 1.02 | locus YKR001C, strain vps1, active compounds read low 1.1 | locus YKR026C, strain gcn3, active compounds read low 1.04 | locus YKR091W, strain srl3, active compounds read low 1.02 | locus YLL001W, strain dnm1, active compounds read low 1.01 | locus YLL026W, active compounds read low 1.04 | locus YLL041C, strain sdh2, active compounds read low 1.03 | locus YLR027C, strain aat2, active compounds read low 1.05 | locus YLR039C, strain RIC1, active compounds read low 1.2 | locus YLR058C, strain SHM2, active compounds read low 1.05 | locus YLR102C, strain apc9, active compounds read low 1.01 | locus YLR113W, strain HOG1, active compounds read low 1.03 | locus YLR221C, strain rsa3, active compounds read low 1.07 | locus YLR258W, strain gsy2, active compounds read low 1.05 | locus YLR262C, strain YPT6 (second series), active compounds read low 1.06 | locus YLR268W, strain sec22, active compounds read low 1.04 | locus YLR320W, strain mms22, active compounds read low 1.07 | locus YLR342W, strain FKS1 (second series), active compounds read low 1.09 | locus YLR342W, strain FKS1, active compounds read low 1.05 | locus YLR357W, strain rsc2, active compounds read low 1.07 | locus YLR370C, strain arc18, active compounds read low 1.04 | locus YLR371W, strain rom2, active compounds read low 0.999 | locus YLR384C, strain iki3, active compounds read low 1.05 | locus YLR418C, strain cdc73, active compounds read low 1.11 | locus YML016C, strain PPZ1, active compounds read low 1.01 | locus YML032C, strain rad52, active compounds read low 1.04 | locus YML120C, strain ndi1, active compounds read low 1.03 | locus YML124C, strain tub3, active compounds read low 0.999 | locus YMR058W, strain fet3, active compounds read low 1.05 | locus YMR078C, strain ctf18, active compounds read low 1.01 | locus YMR125W, strain sto1, active compounds read low 1.05 | locus YMR129W, active compounds read low 1.02 | locus YMR205C, strain PFK2, active compounds read low 1.06 | locus YMR223W, strain ubp8, active compounds read low 1.05 | locus YMR231W, strain pep5, active compounds read low 1.04 | locus YMR263W, strain SAP30, active compounds read low 1.02 | locus YMR307W, strain GAS1, active compounds read low 1.1 | locus YNL067W, strain RPL9B, active compounds read low 1.03 | locus YNL071W, strain lat1, active compounds read low 1.04 | locus YNL128W, strain TEP1, active compounds read low 1.04 | locus YNL153C, strain GIM3, active compounds read low 1.05 | locus YNL183C, strain NPR1, active compounds read low 0.975 | locus YNL209W, strain ssb2, active compounds read low 1.03 | locus YNL233W, strain BNI4, active compounds read low 1.07 | locus YNL248C, strain rpa49, active compounds read low 1.05 | locus YNL250W, strain rad50, active compounds read low 1.04 | locus YNL271C, strain bni1, active compounds read low 1.03 | locus YNL298W, strain CLA4, active compounds read low 1.01 | locus YNL307C, strain MCK1, active compounds read low 1.01 | locus YNL322C, strain KRE1 (second series), active compounds read low 1.04 | locus YNL322C, strain KRE1, active compounds read low 1.02 | locus YNR049C, strain mso1, active compounds read low 1.04 | locus YNR052C, strain pop2, active compounds read low 1.03 | locus YOL006C, strain TOP1, active compounds read low 1.19 | locus YOL012C, strain htz1 1 | locus YOL147C, strain pex11, active compounds read low 1.02 | locus YOR001W, strain rrp6, active compounds read low 1.08 | locus YOR061W, strain CKA2, active compounds read low 1.02 | locus YOR069W, strain VPS5, active compounds read low 1.02 | locus YOR070C, strain gyp1, active compounds read low 1.05 | locus YOR080W, strain dia2, active compounds read low 1.03 | locus YOR083W, strain WHI5, active compounds read low 1.03 | locus YOR106W, strain vam3, active compounds read low 1.04 | locus YOR136W, strain idh2, active compounds read low 1 | locus YOR144C, strain elg1, active compounds read low 1.01 | locus YOR184W, strain ser1, active compounds read low 1.05 | locus YOR231W, strain MKK1, active compounds read low 1.05 | locus YOR265W, strain rbl2, active compounds read low 1.04 | locus YOR270C, strain vph1, active compounds read low 1.14 | locus YOR290C, strain snf2, active compounds read low 1.04 | locus YOR316C, strain cot1, active compounds read low 1 | locus YPL051W, strain arl3, active compounds read low 1.05 | locus YPL055C, strain LGE1, active compounds read low 1.06 | locus YPL078C, strain atp4, active compounds read low 1.02 | locus YPL106C, strain sse1, active compounds read low 1.02 | locus YPL240C, strain hsp82, active compounds read low 1.03 | locus YPL256C, strain CLN2, active compounds read low 1.04 | locus YPR119W, strain clb2, active compounds read low 1.02 | locus YPR141C, strain kar3, active compounds read low 0.991 | locus YPR163C, strain tif3, active compounds read low 1.04 | locus YPR167C, strain met16, active compounds read low 1 | strain wtn01, active compounds read low 1.04
